# From PubChem BioAssay (NCATS)
# Several values for one entry are separate records, joined by “and”; a condition that tells them apart may be missing. Equal values may be shown once. Unmarked numbers belong to inactive results. Records with an inconclusive call do not appear. Activity calls are given as the source filed them. Unless noted, calls follow the shape of the dose curve; as a rule, active = well fitted curve in either direction with a large enough effect (not every such curve was filed as active); inconclusive = small, poorly fitted or top-dose-only effect, or another doubt; inactive = flat fitted curve, though single readings scatter.
# Columns and labels:
# [1] = AP1 Signaling Pathway (AID 357); conditions: ME-180 AP-1-bla reporter, EGF-induced, beta-lactamase ratio, 5 h; at 17.2 µM (top of the series) unless noted; also: % is scaled to controls: 0 for no effect and ±100 for the full control effect
# Procedure, shortened: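 AP-1-bla ME-180 cells with beta-lactamase reporter under AP-1 response element, stimulated with EC50 EGF; compounds titrated, 5 hours at 37 degrees Celsius. CCF4 read at 460/530 nm ratio; positive and negative modulators judged by AC50.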
# [2] = target: Cytochrome P450 1A2 (Homo sapiens) (UniProt P05177); experiment: p450-cyp1a2 (AID 410; calls by dose curve; also: potency is read from the fitted curve at half-maximal effect;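 as to activity change, negative = inhibition: -100% = full effect of reference inhibitor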)
# Procedure, shortened: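 20nM CYP1A2, 100uM Luciferin-ME (=Km), 100mM KPO4; cpd 10 min RT; +NADPH regen, 60 min RT; stop/detect 20 min; luminescence. Normalized to furafylline 57 uM = full inhibition.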
# [3] = Cell Viability - BJ (AID 421; calls by dose curve;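 also: potency is read from the fitted curve at half-maximal effect; cells exposed to compound for 40 hours at 37 °C before readout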); conditions: BJ fibroblast viability, qHTS
# Procedure, shortened: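 Cytotoxicity as drop in intracellular ATP (CellTiter-Glo, 20 min RT) after 40 hr compound exposure of BJ fibroblasts at 37 °C. Titrations scaled between DMSO and 100 uM tamoxifen, Hill-fitted for AC50.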
# [4] = Cell Viability - Jurkat (AID 426;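 active = dose-dependent loss of cell ATP signal giving a full or clear fitted curve, ranked by lower potency value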; also: potency is read from the fitted curve at half-maximal effect); conditions: qHTS
# Procedure, shortened: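 Luminescent ATP read-out (CellTiter-Glo, 20 min at room temperature) after 40 hr compound exposure at 37 °C of Jurkat E6-1 cells, 5000/well. Decreased ATP taken as cytotoxicity; AC50 from standard Hill equation.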
# [5] = Cell Viability - HepG2 (AID 433; calls by dose curve;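 also: potency is read from the fitted curve at half-maximal effect; potency for ATP loss meaning cytotoxicity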); conditions: qHTS
# Procedure, shortened: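 In this qHTS format, a 40 h, 37 °C compound incubation of HepG2 cells in complete medium precedes a 20 min CellTiter-Glo step at room temperature. Tamoxifen and doxorubicin serve as positive controls; Hill-equation fits yield AC50.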
# [6] = Cell Viability - MRC5 (AID 434; calls by dose curve;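 also: potency is read from the fitted curve at half-maximal effect; potency reflects cytotoxicity seen as loss of intracellular ATP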); conditions: MRC5 lung fibroblast viability, qHTS
# Procedure, shortened: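 ATP luminescence read-out (CellTiter-Glo, 20 min RT) after 40 hr, 37 °C compound exposure of 1500 MRC5 cells/well. Data normalized to DMSO (basal) and 100 uM tamoxifen (100% inhibition); AC50 from standard Hill equation.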
# [7] = Cell Viability - SK-N-SH (AID 435; calls by dose curve; also: potency is read from the fitted curve at half-maximal effect); conditions: SK-N-SH neuroblastoma cell viability qHTS
# Procedure, shortened: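 Human neuroblastoma line, 40 h exposure at 37 °C, ATP quantified via luciferase luminescence; DMSO and 100 uM tamoxifen define 0 and 100% inhibition for AC50 fitting.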
# [8] = NFAT Signaling Pathway (AID 444); conditions: Jurkat NFAT-bla M1, carbachol, beta-lactamase ratio, 5 h; at 17.2 µM (top of the series) unless noted;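 also: carbachol stimulus at about its EC50 of 1 µM final; % is scaled to controls: 0 for no effect and ±100 for the full control effect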
# Procedure, shortened: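 Jurkat cells with NFAT-driven β-lactamase reporter and co-expressed M1 receptor, stimulated with carbachol (final 1 uM, ~EC50), compound titration, 5 h at 37 °C. CCF4 loaded 1 h at RT; 460/530 nm ratio gave %activity and AC50.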
# [9] = Stat Signaling Pathway (AID 446); conditions: ME-180 (cervical carcinoma) SIE beta-lactamase reporter, IL-6 stimulated, 5 h; at 17.2 µM (top of the series) unless noted;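 also: ME-180 cervical cancer cells given 40 pM IL-6 alongside compound; SIE-controlled beta-lactamase reporter measured as 460/530 nm FRET emission ratio; % is scaled to controls: 0 for no effect and ±100 for the full control effect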
# Procedure, shortened: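 FRET read-out (405 nm excitation, 460/530 nm emission) of a beta-lactamase reporter under a STAT-inducible element in ME-180 cervical carcinoma cells. Cells with compound receive 40 pM IL-6 for 5 h. Values are normalised to AC90 stimulation and AC90 JAK-inhibitor controls.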
# [10] = target: Glucocorticoid receptor (Homo sapiens) (UniProt P04150); experiment: GR-GFP Redistribution (AID 450;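 active = compounds whose dose series gives a full or clear partial fitted curve of increased nuclear translocation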; also: potency is read from the fitted curve at half-maximal effect); conditions: U2OS GR-GFP nuclear translocation, laser cytometry, 2 h
# [11] = target: Glucocorticoid receptor (Homo sapiens) (UniProt P04150); experiment: GR-EFC Redistribution (AID 451; calls by dose curve; also: potency is read from the fitted curve at half-maximal effect); conditions: CHO-K1 GR-EFC translocation, beta-gal luminescence, 2 h
# Procedure, shortened: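 CHO-K1 cells expressing nuclear EA and GR-ED fragments of b-gal; compounds titrated up to 46 uM final, 2 h at 37 C. GR nuclear translocation read as complemented b-gal luminescence after 1 h RT detection.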
# [12] = target: Mitogen-activated protein kinase 10 (Mus musculus) (UniProt Q61831); experiment: JNK3 AlphaScreen Assay (AID 530);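 also: kinase came from lysate of stimulated human HepG2 cells; signal reports phosphorylation of biotinylated GST-cJun 1-79 at Ser73 with 10 µM ATP; % is scaled to controls: 0 for no effect and ±100 for the full control effect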
# Procedure, shortened: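 HepG2 lysate (IL-1b/TNFa pre-activated) + biotin-GST-cJun 1-79 + anti-pSer73 cJun; cpd titration, 15 min RT; ATP 10 uM start; Tris pH 7.6, MgCl2, DTT, vanadate; beads in EDTA buffer; AlphaScreen.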
# [13] = Cell Viability - N2a (AID 540; active = well fitted curve in the direction sought with a large enough effect; an effect the other way counts as inactive or inconclusive; also: nearly all actives have a fitted effect of over 45% in size; also: potency is read from the fitted curve at half-maximal effect;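 as to activity change, negative = cytotoxicity: plate controls were DMSO alone for no effect and tamoxifen control for full effect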); conditions: N2a mouse neuroblastoma cell viability; activity change, negative = cytotoxicity: at 92.2 µM (top of the series)
# Procedure, shortened: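 N2a mouse neuroblastoma, 1500 cells/well, 5 hr settle; compound 40 hr, 37 °C; CellTiter-Glo 20 min RT; luminescence; Hill-fit AC50.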
# [14] = Cell Viability - NIH 3T3 (AID 541; active = well fitted curve in the direction sought with a large enough effect; an effect the other way counts as inactive or inconclusive;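 also: plate controls were DMSO alone for no effect and tamoxifen positive control for full effect; nearly all actives have a fitted effect of over 25% in size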); conditions: NIH 3T3 cell viability, qHTS; activity change, negative = cytotoxicity: at 92.2 µM (top of the series)
# Procedure, shortened: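 qHTS format; 40 hr compound exposure, 37 °C; CellTiter-Glo luminescence (cellular ATP) read-out after 20 min at RT. Decrease in ATP = cytotoxicity; AC50 from standard Hill fit.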
# [15] = Cell Viability - HUV-EC-C (AID 542; active = well fitted curve in the direction sought with a large enough effect; an effect the other way counts as inactive or inconclusive; also: % is scaled to controls: 0 for no effect and ±100 for the full control effect; nearly all actives have a fitted effect of over 35% in size)
# Procedure, shortened: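 Luminescent ATP read-out (CellTiter-Glo, 20 min room temperature) after 40 hr compound treatment of HUV-EC-C cells at 37 °C. Concentration-response data fitted with the standard Hill equation to give AC50; tamoxifen and doxorubicin served as positive controls.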
# [16] = Cell Viability - H-4-II-E (AID 543; active = well fitted curve in the direction sought with a large enough effect; an effect the other way counts as inactive or inconclusive; also: nearly all actives have a fitted effect of over 35% in size; also: potency is read from the fitted curve at half-maximal effect)
# Procedure, shortened: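 qHTS, rat hepatoma H-4-II-E, 1500 cells/well; 40 hr compound exposure, 37 °C; CellTiter-Glo ATP luminescence after 20 min RT; AC50 by standard Hill fit.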
# [17] = Cell Viability - SH-SY5Y (AID 544; active = well fitted curve in the direction sought with a large enough effect; an effect the other way counts as inactive or inconclusive;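 also: 0% = DMSO alone and -100% = 100 µM tamoxifen; nearly all actives have a fitted effect of over 55% in size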); conditions: SH-SY5Y neuroblastoma cell viability; viability change, negative = cytotoxic: at 92.2 µM (top of the series)
# Procedure, shortened: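 SH-SY5Y, 1500 cells/well, 5 hr pre-incubation 37 °C; cpd 40 hr 37 °C; CellTiter-Glo 20 min RT; luminescence (ATP) read. qHTS concentration-response, Hill fit → AC50. Tamoxifen, doxorubicin as positive controls.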
# [18] = Cell Viability - Renal Proximal Tubule (AID 545; active = well fitted curve in the direction sought with a large enough effect; an effect the other way counts as inactive or inconclusive; also: nearly all actives have a fitted effect of over 40% in size; also: potency is read from the fitted curve at half-maximal effect;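 as to activity change, negative = cytotoxicity: 0% = DMSO only and -100% = 100 µM tamoxifen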)
# Procedure, shortened: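 In this qHTS format, normal rat kidney-derived proximal tubule cells in complete culture medium receive compound titrations, then sit 40 hours at 37 °C before luciferase-based ATP quantitation; potency is reported as AC50 from concentration-response curves.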
# [19] = Cell Viability - Mesenchymal (AID 546; active = well fitted curve in the direction sought with a large enough effect; an effect the other way counts as inactive or inconclusive;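 also: cells exposed to compound for 40 hours before reading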; also: potency is read from the fitted curve at half-maximal effect;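 as to activity change, negative = cytotoxicity: 0% = DMSO only and -100% = 100 µM tamoxifen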)
# Procedure, shortened: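 Human renal mesenchymal cells (glomerulus-derived), 1000 cells/well, 5 hr 37 °C pre-incubation; compound 40 hr, 37 °C; CellTiter-Glo, 20 min RT; luminescence; AC50 via Hill equation.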
# [20] = target: 3',5'-cyclic-AMP phosphodiesterase 4B (Homo sapiens) (UniProt Q07343); experiment: qHTS Assay for Inhibitors of PDE-IV (AID 607; active = well fitted activation curve with a large enough effect in the main read-out, with a control signal flat, not every such curve was filed as active; also: % of control where 0% means no effect)
# Procedure, shortened: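 Cell-based read-out of cAMP via a modified cyclic nucleotide-gated channel and membrane potential dye (535/590 nm) in HEK293 cells expressing PDE4 endogenously. Compounds tested up to 22.9 uM final; 100 uM RO 20-1724 reference.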
# 3',5'-cyclic-AMP phosphodiesterase 4B (Homo sapiens), sequence (Q07343 whole entry, looked up): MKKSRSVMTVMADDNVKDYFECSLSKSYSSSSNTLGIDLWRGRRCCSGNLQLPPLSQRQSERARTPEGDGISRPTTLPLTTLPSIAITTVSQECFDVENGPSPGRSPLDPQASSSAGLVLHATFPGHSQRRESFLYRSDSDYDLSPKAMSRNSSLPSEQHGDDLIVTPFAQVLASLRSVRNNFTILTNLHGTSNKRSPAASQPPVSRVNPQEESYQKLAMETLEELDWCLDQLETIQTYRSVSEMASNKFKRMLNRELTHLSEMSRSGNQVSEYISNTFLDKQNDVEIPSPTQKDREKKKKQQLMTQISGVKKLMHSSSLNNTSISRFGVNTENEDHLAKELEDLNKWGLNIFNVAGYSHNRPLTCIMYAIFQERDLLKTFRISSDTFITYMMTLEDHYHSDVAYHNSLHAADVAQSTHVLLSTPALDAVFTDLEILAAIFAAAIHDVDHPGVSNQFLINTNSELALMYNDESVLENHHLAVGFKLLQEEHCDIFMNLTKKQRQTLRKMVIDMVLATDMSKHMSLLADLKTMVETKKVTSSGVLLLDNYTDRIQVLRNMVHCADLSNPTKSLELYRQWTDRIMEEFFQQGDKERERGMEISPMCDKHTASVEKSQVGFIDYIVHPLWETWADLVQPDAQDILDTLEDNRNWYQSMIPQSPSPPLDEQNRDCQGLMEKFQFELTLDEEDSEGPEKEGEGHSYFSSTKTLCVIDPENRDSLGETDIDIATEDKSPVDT
# Cytochrome P450 1A2 (Homo sapiens), sequence (P05177 whole entry, looked up): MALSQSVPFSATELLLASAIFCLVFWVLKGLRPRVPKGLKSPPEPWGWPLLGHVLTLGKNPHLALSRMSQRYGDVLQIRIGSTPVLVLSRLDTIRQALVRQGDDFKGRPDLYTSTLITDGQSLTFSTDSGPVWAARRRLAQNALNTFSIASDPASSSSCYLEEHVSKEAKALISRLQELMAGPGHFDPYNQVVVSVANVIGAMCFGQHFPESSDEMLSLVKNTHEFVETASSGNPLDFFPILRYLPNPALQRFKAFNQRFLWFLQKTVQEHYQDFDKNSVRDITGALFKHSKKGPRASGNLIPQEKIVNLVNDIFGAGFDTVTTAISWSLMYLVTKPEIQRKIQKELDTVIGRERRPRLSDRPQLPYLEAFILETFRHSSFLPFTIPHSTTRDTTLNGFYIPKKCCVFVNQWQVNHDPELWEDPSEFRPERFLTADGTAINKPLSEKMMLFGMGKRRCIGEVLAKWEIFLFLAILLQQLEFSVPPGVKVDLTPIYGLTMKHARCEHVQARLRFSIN
# Glucocorticoid receptor (Homo sapiens), sequence (P04150 whole entry, looked up, the tested form may be a part): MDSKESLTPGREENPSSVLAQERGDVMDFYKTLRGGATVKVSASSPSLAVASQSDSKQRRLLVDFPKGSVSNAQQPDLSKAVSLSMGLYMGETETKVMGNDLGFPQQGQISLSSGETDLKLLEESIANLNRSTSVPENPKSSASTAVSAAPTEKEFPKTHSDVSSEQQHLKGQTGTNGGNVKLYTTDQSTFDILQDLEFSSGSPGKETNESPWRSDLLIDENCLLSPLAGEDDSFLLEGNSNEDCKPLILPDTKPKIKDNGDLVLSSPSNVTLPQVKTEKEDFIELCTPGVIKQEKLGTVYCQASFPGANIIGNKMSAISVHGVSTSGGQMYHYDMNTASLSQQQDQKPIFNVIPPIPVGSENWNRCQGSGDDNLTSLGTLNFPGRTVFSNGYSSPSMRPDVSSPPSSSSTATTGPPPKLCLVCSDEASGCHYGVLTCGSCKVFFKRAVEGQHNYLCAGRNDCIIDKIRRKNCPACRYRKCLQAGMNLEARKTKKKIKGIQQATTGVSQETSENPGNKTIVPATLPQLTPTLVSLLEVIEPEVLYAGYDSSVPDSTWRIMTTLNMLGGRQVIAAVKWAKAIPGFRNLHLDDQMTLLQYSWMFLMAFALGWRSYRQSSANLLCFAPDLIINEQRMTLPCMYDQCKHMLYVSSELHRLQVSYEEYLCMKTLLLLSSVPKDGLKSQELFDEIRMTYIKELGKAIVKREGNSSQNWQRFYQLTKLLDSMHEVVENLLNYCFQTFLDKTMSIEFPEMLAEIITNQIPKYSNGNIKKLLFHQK
structure (smiles),measurement,setting,value
CC1=NN(c2ccccc2)C(=O)C1,"activity change, negative = inhibition",[1],-7.19%
same,Potency,[2],12.6 µM (active)
same,Potency,[3],> 92 µM
same,Potency,[4],> 92 µM
same,Potency,[5],> 92 µM
same,Potency,[6],> 92 µM
same,Potency,[7],> 92 µM
same,"activity change, negative = inhibition",[8],9.94%
same,"activity, negative = inhibition",[9],-2.54%
same,Potency,[10],> 46 µM and > 20.6 µM
same,Potency,[11],> 46 µM
same,Potency,[12],inactive
same,Potency,[13],inactive
same,"activity change, negative = cytotoxicity",[14],-5.02%
same,Potency,[15],inactive
same,Potency,[16],inactive
same,Potency,[17],inactive
same,Potency,[18],inactive
same,Potency,[19],inactive
same,outcome,[20],inactive
COc1ccc2c(c1)c(CC(=O)OCC(=O)O)c(C)n2C(=O)c1ccc(Cl)cc1,"activity change, negative = inhibition",[1],-9.7% and -8.22%
same,Potency,[2],inactive
same,"activity change, negative = inhibition",[8],2.54% and 1.97%
same,"activity, negative = inhibition",[9],1.57% and -16%
same,Potency,[10],> 20.6 µM
same,Potency,[11],> 20.6 µM
same,outcome,[20],inactive
CCCCOc1ccc(CC(=O)NO)cc1,"activity change, negative = inhibition",[1],-22.1% and -10.8%
same,Potency,[2],1.58 µM (active)
same,"activity change, negative = inhibition",[8],-5.9% and 15%
same,"activity, negative = inhibition",[9],-9.96% and -7.15%
same,Potency,[10],> 20.6 µM
same,Potency,[11],> 20.6 µM
CC[C@H](C)C(=O)O[C@H]1C[C@@H](C)C=C2C=C[C@H](C)[C@H](CC[C@@H]3C[C@@H](O)CC(=O)O3)[C@H]21,"activity change, negative = inhibition",[1],-19.5%
same,Potency,[3],> 92 µM
same,Potency,[6],> 92 µM
same,"activity, negative = inhibition",[9],-3.85%
same,Potency,[10],> 20.6 µM
same,Potency,[13],2 µM (active)
same,"activity change, negative = cytotoxicity",[14],-92.8% (active)
same,Potency,[15],inactive
same,Potency,[16],7.94 µM (active)
same,Potency,[18],2 µM (active)
same,Potency,[19],7.94 µM (active)
CCOC(=O)c1ccc(OC(=O)CCCCCN=C(N)N)cc1,"activity change, negative = inhibition",[1],1.04%
same,Potency,[2],12.6 µM (active) and 15.8 µM (active)
same,"activity, negative = inhibition",[9],-23.2%
same,outcome,[20],inactive
CCCOc1ccc(C(=O)OCCN(CC)CC)cc1N,"activity change, negative = inhibition",[1],5.39%
same,Potency,[2],5.01 µM (active)
same,"activity change, negative = inhibition",[8],-19.1%
same,"activity, negative = inhibition",[9],1.44%
same,Potency,[10],> 20.6 µM
same,Potency,[11],> 20.6 µM
same,outcome,[20],inactive
CCn1cc(C(=O)O)c(=O)c2cc(F)c(N3CCNCC3)nc21,"activity change, negative = inhibition",[1],-5.75% and 5.53%
same,Potency,[2],inactive
same,"activity change, negative = inhibition",[8],-11.9% and 9.94%
same,"activity, negative = inhibition",[9],4.75% and 1.14%
same,outcome,[20],inactive
NC(N)=NC(N)=NCCc1ccccc1,"activity change, negative = inhibition",[1],5.09% and 3.64%
same,Potency,[4],> 92 µM
same,Potency,[6],> 92 µM
same,Potency,[7],> 92 µM
same,"activity change, negative = inhibition",[8],-2.75% and 12.2%
same,"activity, negative = inhibition",[9],9.3% and 14.4%
same,Potency,[10],> 20.6 µM
same,Potency,[11],> 20.6 µM
same,"activity change, negative = cytotoxicity",[13],-109% (active)
same,Potency,[15],inactive
same,Potency,[17],inactive
same,Potency,[18],inactive
same,Potency,[19],inactive
same,outcome,[20],inactive
Nc1ccc(S(=O)(=O)Nc2ccccn2)cc1,"activity change, negative = inhibition",[1],-6.81% and -4.21%
same,Potency,[2],inactive
same,"activity change, negative = inhibition",[8],-3.78% and -28.1%
same,"activity, negative = inhibition",[9],-7.68% and -0.177%
same,Potency,[10],> 20.6 µM
same,Potency,[11],> 20.6 µM
same,outcome,[20],inactive
Cc1ncc([N+](=O)[O-])n1CCO,"activity change, negative = inhibition",[1],7.25% and 11.7%
same,Potency,[2],inactive
same,Potency,[3],> 92 µM
same,Potency,[4],> 92 µM
same,Potency,[5],> 92 µM
same,Potency,[6],> 92 µM
same,Potency,[7],> 92 µM
same,"activity change, negative = inhibition",[8],-4.16% and -8.01%
same,"activity, negative = inhibition",[9],4.79% and 0.586%
same,Potency,[13],inactive
same,"activity change, negative = cytotoxicity",[14],-7.75%
same,Potency,[15],inactive
same,Potency,[16],inactive
same,Potency,[17],inactive
same,Potency,[18],inactive
same,Potency,[19],inactive
same,outcome,[20],inactive
NNC(=O)c1ccncc1,"activity change, negative = inhibition",[1],11.8% and 7.05%
same,Potency,[2],6.31 µM (active)
same,Potency,[3],> 92 µM
same,Potency,[4],> 92 µM
same,Potency,[5],> 92 µM
same,Potency,[6],> 92 µM
same,Potency,[7],> 92 µM
same,"activity change, negative = inhibition",[8],-9.4% and 6.65%
same,"activity, negative = inhibition",[9],3.44% and 12.3%
same,Potency,[10],> 20.6 µM
same,Potency,[11],> 20.6 µM
same,Potency,[13],inactive
same,"activity change, negative = cytotoxicity",[14],-5.93%
same,Potency,[15],inactive
same,Potency,[16],inactive
same,Potency,[17],inactive
same,Potency,[18],inactive
same,Potency,[19],inactive
same,outcome,[20],inactive
